Measurements published in PubChem BioAssay (NCI).
Compounds without any hit were thinned out: in the full panel of roughly 79,000, 15% have a hit. Unmarked numbers belong to inactive results. Activity calls are given as the source filed them. Cut-off read from the data, not from the text of the source: active = growth inhibition above about 70%; inactive = the rest.

Assays:
[1] = NCI Yeast Anticancer Drug Screen. Data for the rad50 strain (AID 155);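 note: 0% = growth of vehicle-only cultures of the same strain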; conditions: S. cerevisiae rad50 strain growth inhibition; at 50.0 µM; hits give high values
Procedure, shortened: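 Inhibition values express reduced yeast growth in compound-treated cultures relative to vehicle-treated controls.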

[2] = NCI Yeast Anticancer Drug Screen. Data for the mec2-1 strain (AID 157); conditions: S. cerevisiae mec2-1 strain, at 50.0 µM, hits give high values
Procedure, shortened: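 mec2-1 yeast strain, carrying an alteration in DNA damage repair or cell cycle control, was exposed to compounds; growth inhibition was measured relative to vehicle-treated controls.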

[3] = NCI Yeast Anticancer Drug Screen. Data for the sgs1 mgt1 strain (AID 161);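 note: 0% = growth of cultures given vehicle only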; conditions: S. cerevisiae sgs1 mgt1 strain, at 50.0 µM, hits give high values
Procedure, shortened: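 Yeast cells carrying a defined DNA-repair defect were exposed to test compounds. Growth inhibition was measured relative to vehicle-treated controls.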

[4] = NCI Yeast Anticancer Drug Screen. Data for the cln2 rad14 strain (AID 165);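 note: 0% = growth equal to vehicle treated cultures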; conditions: S. cerevisiae cln2 rad14 strain, at 50.0 µM, hits give high values
Procedure, shortened: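 Yeast carrying cln2 and rad14 alterations (cell cycle control and DNA damage repair) were exposed to compounds. Growth inhibition was measured against vehicle-treated controls.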

[5] = NCI Yeast Anticancer Drug Screen. Data for the bub3 strain (AID 167); conditions: S. cerevisiae bub3 mutant strain, at 50.0 µM, hits give high values
Procedure, shortened: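 Steps: expose the mutant yeast strain to compound; grow alongside vehicle-treated cultures; measure growth; express inhibition against the vehicle cultures.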

[6] = NCI Yeast Anticancer Drug Screen. Data for the mlh1 rad18 strain (AID 175); conditions: S. cerevisiae mlh1 rad18 strain growth inhibition; at 50.0 µM; hits give high values
Procedure, shortened: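 Growth inhibition of the yeast strain was measured after compound exposure and expressed relative to vehicle-treated controls. The strain carries defined defects in DNA damage repair.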

| Structure (SMILES) | growth inhibition [1] | growth inhibition [2] | growth inhibition [3] | growth inhibition [4] | growth inhibition [5] | growth inhibition [6] |
| --- | --- | --- | --- | --- | --- | --- |
| CCCOC(=O)c1ccccc1N | 6.05% | -1.25% | -1.55% | -16.9% | -4.75% | -19.4% |
| O=S1(=O)CC2(N3CCOCC3)C3CCC(C3)C21 (centres undefined) | 24% | 4.6% | 0.6% | -0.4% | 9.15% | 11.6% |
| NC(c1ccccc1)C(O)c1ccc(O)cc1 (centres undefined) | 19.4% | 12.3% | 10.1% | -10.6% | 1.05% | -8.35% |
| CC(=O)O[C@H]1CC[C@]2(C)C3=C([C@@H](OO)C[C@H]2C1(C)C)[C@]1(C)CC[C@H]([C@H](C)CCCC(C)C)[C@@]1(C)CC3 | 13.1% | 4.4% | 14.7% | 20.9% | 8.45% | 25.3% |
| CCC(CN)c1ccccc1 (centres undefined) | 13.6% | -0.85% | 2.75% | 0.65% | -14.4% | -9.4% |
| C[C@]12CC[C@H]3[C@@H](CCC4=CC(=O)CC[C@@]43C)[C@]1(O)CC[C@]2(O)C(=O)CO | 11.2% | -12.6% | -30.4% | -2.05% | -17.3% | -9.1% |
| CCCCCCCCCCCCCCCC(=O)[O][Hg][c]1ccccc1 | 97.6% (active) | 96.7% (active) | 99% (active) | 98.1% (active) | 99.2% (active) | 98.8% (active) |
| CC12CCC(OC3OC(CO)C(O)C(O)C3O)C=C1CCC1C2CCC2(C)C(c3ccc(=O)oc3)CCC12 (centres undefined) | 62.5% | 60% | 46.3% | 35.2% | 61.2% | 45.6% |
| BrCCCBr | 15.1% | 5.8% | 14.4% | 10.7% | 12.4% | 21.3% |
| CCOC(=O)C(Cc1c[nH]c2ccccc12)NC(=O)/C=C/N(CCCl)CCCl (centres undefined) | 9.25% | 9.95% | 17% | 0.25% | -14.5% | 22.2% |
| COc1ccccc1OC (tested in a mixture with another compound) | 22.5% | 16.7% | 26.4% | -17.4% | 14.2% | 16.2% |
| CN/N=C(/CCN1CCCC1)CC(c1ccccc1)c1c(O)c2ccccc2oc1=O (centres undefined) | 35.5% | 9% | 29.6% | 35.2% | 31.5% | 37.4% |
| O=C(CC(=O)C(F)(F)F)c1cccs1 | -6.15% | -11.6% | 1.1% | 12.3% | 11.9% | -13.1% |
| O=C(Nc1ncn[nH]1)C(Cl)(Cl)Cl | -4.1% | -15.9% | -7.15% | -53% | -2% | -7.25% |
| C[n+]1ccc(/C=C\c2ccc(N(CCCl)CCCl)cc2)c2ccccc21 | 4.8% | 15.9% | 4% | 24.1% | 15.4% | 18.6% |
| CC(=O)OC1CCC2(C)C(CCC3C2CCC2(C)C(c4ccc(=O)oc4)C(OC(C)=O)CC32O)C1 (centres undefined) | 45.5% | 0.05% | 21.3% | 4.5% | -4.45% | -0.5% |
| Cc1ccc(OP(=O)(Oc2ccc(C)cc2)Oc2ccc(C)cc2)cc1.Cc1ccc(OP(=O)(Oc2ccc(C)cc2)Oc2ccc(C)cc2)cc1.[Cl][Cr]([Cl])[Cl] | -1.05% | -3.05% | -2.1% | -7% | 0.9% | 4.45% |
| CC1(C)CN=C(Nc2ccc(F)c(Cl)c2)S1 | 12.9% | 1.15% | -17.9% | 9.8% | -24.7% | -35.4% |
| COc1ccc2c(c1OC)C13CCN(C)C(C2)C12C=CC(=O)C3c1c(OC)ccc(OC)c12 (centres undefined) | 37.4% | 6.95% | 24.2% | 18.8% | 4.2% | 27.2% |
| Cc1ccc(N)cc1 | 2.1% | -2.55% | -7.2% | -1.1% | 9.4% | 1.3% |

| Structure (SMILES) | growth inhibition [1] | growth inhibition [2] | growth inhibition [3] | growth inhibition [4] | growth inhibition [5] | growth inhibition [6] |
| --- | --- | --- | --- | --- | --- | --- |
| CC(C)C1(Cc2ccccc2)C(=O)NC(=S)NC1=O | -2.05% | -0.8% | 9.3% | -2.85% | -14.2% | -2.7% |
| Cc1cc(S(=O)(=O)F)ccc1NC(=O)NCc1ccc([N+](=O)[O-])cc1 | 2.75% | 15.7% | 24.1% | -1.95% | 18.1% | 10.1% |
| C[CH2][Sn]([I])([CH2]C)[CH2]C | 96% (active) | 98% (active) | 97.1% (active) | 98.3% (active) | 98.1% (active) | 98.5% (active) |
| N#Cc1ccc(Cl)cc1 | 9.65% | -21.7% | 6.25% | -2.6% | -4.7% | 7.9% |
| C[As+](c1ccccc1)(c1ccccc1)c1cccc2ccccc12 | 10.2% | 38.9% | 21.2% | -10.1% | 26.1% | 34.3% |
| COc1cc([As](=O)(O)O)c(OC)cc1N | -9.7% | 6.6% | -0.9% | -55.7% | 5.5% | -17.1% |
| CCOP(=O)(OCC)C(C#N)Cc1ccccc1OC (centres undefined) | 20.6% | 4.15% | 0.2% | -18.1% | 3.3% | 12.7% |
| CCC[As](=O)(O)CC[As](=O)(O)CCC | 15.8% | 34.2% | 59.3% | -3.05% | 0.8% | 14.4% |
| NCC(Cc1ccccc1)P(=O)(O)O (centres undefined) | -23.8% | -28.6% | -26.4% | -42.3% | -28.1% | -22.8% |
| ClCc1ccc(Cl)c(Cl)c1 | 16.1% | 3.8% | -3.05% | 10.4% | 1.5% | -20.4% |
| C=[CH][Pb]([CH]=C)([CH]=C)[O]C(C)=O | 97.2% (active) | 98% (active) | 97.9% (active) | 98.8% (active) | 98.2% (active) | 99% (active) |
| CC1(C)OC2COC(CN=[N+]=[N-])C2O1 (centres undefined) | 14.4% | 8.65% | 0.9% | -0.8% | 3% | -3.75% |
| CC(C)C(Br)C(=O)O (centres undefined) | -6.85% | -16.6% | -21.1% | -41.5% | -9.5% | 2.1% |
| COc1ccc(N=NC(=O)NC(CC(C)C)C(=O)NC(C)C(=O)O)cc1 (centres undefined) | -11.8% | -26.4% | -8.5% | -19.6% | -31.4% | 5.15% |
| O=C(CC(=O)C(F)(F)F)c1cccs1.O=C(CC(=O)C(F)(F)F)c1cccs1.O=C(CC(=O)C(F)(F)F)c1cccs1.[Tb] | -5% | 20.6% | 24.6% | -27.5% | -1.5% | 28.2% |
| C=C1CC2C3CC=C4CC(OC(C)=O)CCC4(C)C3CCC2(C)C1=O (centres undefined) | 31.7% | 13.8% | 6.15% | 0.55% | 15.8% | 15.7% |
| N#CS.N=C=S.N=C=S.[Co+3].[NH-]CC[NH-].[NH-]CC[NH-] | 10.5% | 10.2% | 36.4% | 3.5% | 27.9% | 10.7% |
| Cl.[O-]c1cccc2cccnc12.[O-]c1cccc2cccnc12.[O-]c1cccc2cccnc12.[O-]c1cccc2cccnc12.[Ti+4] | 89.8% (active) | 92.8% (active) | 92.8% (active) | 91.3% (active) | 92% (active) | 84.6% (active) |
| N#CCN(CC#N)[N+](=O)[O-] | 6.8% | -4.95% | -14.2% | -6% | -26.3% | 0.4% |
